Experimental data: PubChem BioAssay (NCATS)
Results filed as inconclusive are left out. Activity calls are given as the source filed them. Calls come from the whole dose curve; as a rule, active = well fitted cell-killing curve with a large enough effect; inconclusive = small, poorly fitted or top-dose-only effect, or effect the other way; inactive = flat fitted curve, though single readings scatter.

Assays:
Assay in all cases: Primary qHTS to identify gynecologic anti-cancer compounds using libraries of approved drugs and bioactive compounds (AID 1345084); note: nearly all actives have a fitted effect of over 55% in size
[1] = tested on: CAOV3; settings: Gynecologic cancer cell panel viability, ATPlite luminescence, 48 h; series mostly up to 57.5 µM
Summary of the method: (§1)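 Five-point cytotoxicity, 48 h drug exposure at 37 C, 5% CO2, on cells seeded 16 h beforehand. ATP content read by ATPlite luminescence.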

[2] = tested on: CASKI; settings: Gynecologic cancer cell panel viability, ATPlite luminescence, 48 h; series mostly up to 57.5 µM
Summary of the method: as §1

[3] = tested on: HeLa; settings: Gynecologic cancer cell panel viability, ATPlite luminescence, 48 h; series mostly up to 57.5 µM
Summary of the method: as §1

[4] = tested on: JEG-3; settings: Gynecologic cancer cell panel viability, ATPlite luminescence, 48 h; series mostly up to 57.5 µM
Summary of the method: as §1

[5] = tested on: OV90; settings: Gynecologic cancer cell panel viability, ATPlite luminescence, 48 h; series mostly up to 57.5 µM
Summary of the method: as §1

[6] = tested on: PA-1; settings: Gynecologic cancer cell panel viability, ATPlite luminescence, 48 h; series mostly up to 57.5 µM
Summary of the method: as §1

[7] = tested on: Es-2; settings: Gynecologic cancer cell panel viability, ATPlite luminescence, 48 h; series mostly up to 57.5 µM
Summary of the method: as §1

[8] = tested on: Hek293T; settings: Gynecologic cancer cell panel viability, ATPlite luminescence, 48 h, control line for the selectivity index; series mostly up to 57.5 µM
Summary of the method: as §1
% is set by controls: 0 for no effect and ±100 for the full control effect; potency is the fitted concentration of half-maximal effect.

CNC1CN(c2ccc3c(=O)c(C(=O)O)cn(-c4nccs4)c3n2)CC1OC (configuration not stated)
active: Potency [6] 1.41 µM
inactive: activity change, negative = cytotoxicity [1] -13% [at 11.6 µM] | activity change, negative = cytotoxicity [2] -25.3% [at 11.6 µM] | activity change, negative = cytotoxicity [3] -22.6% [at 11.6 µM] | activity change, negative = cytotoxicity [4] -9.7% [at 11.6 µM] | activity change, negative = cytotoxicity [5] -6.73% [at 11.6 µM]

CC(=O)Nc1cccc(Nc2ncnc(N3CCC(OCc4ccc(OC(F)(F)F)cc4)CC3)n2)c1C
inactive: Potency [1] | Potency [2] | Potency [7] | Potency [3] | Potency [4] | Potency [5] | Potency [6]

O=c1[nH]c([C@@H]2CCCN2)nc2c1oc1ccc(Cl)cc12
inactive: Potency [1] | Potency [2] | Potency [7] | Potency [8] | Potency [4] | Potency [5] | Potency [6]

CNc1ccc([N+](=O)[O-])c(Nc2ccc3[nH]ncc3c2)n1
inactive: Potency [1] | Potency [2] | Potency [4] | Potency [5]
active: Potency [3] 25.1 µM

CC(C)(O)C(=O)N1CCN(c2ccc(C(F)(F)F)c(C3=C(c4c[nH]c5ccccc45)C(=O)NC3=O)c2)CC1
inactive: Potency [1] | Potency [2] | Potency [7] | Potency [8] | Potency [5] | Potency [6]

C=C1CC2OC(=O)C(COC)C2C(OC(=O)/C(C)=C\C)CC2(C)OC1=CC2=O (configuration not stated)
inactive: Potency [1] | Potency [2] | Potency [3] | Potency [4] | Potency [5]

O=C(NCCCCN1CCN(c2cccc(Cl)c2Cl)CC1)c1cc2ccccc2s1
inactive: Potency [1] | Potency [2] | Potency [7] | Potency [3] | Potency [8] | Potency [5] | Potency [6]

CO[C@H]1[C@@H](O)[C@H](O[C@H]2CC[C@@]3(C)C(CCC4C3CC[C@]35COC6(COC(=O)C6)C3CCC45O)C2)O[C@@H](C)[C@@H]1OC1OC(CO)C(OC2OC(CO)C(O)C(O)C2O)C(O)C1O (some centres not stated)
inactive: activity change, negative = cytotoxicity [1] -7.69% [at 11.6 µM] | activity change, negative = cytotoxicity [2] -2.83% [at 11.6 µM] | activity change, negative = cytotoxicity [8] -29.3% [at 11.6 µM] | activity change, negative = cytotoxicity [4] 18.5% [at 11.6 µM] | activity change, negative = cytotoxicity [5] 16.3% [at 11.6 µM]

Oc1cccc(-c2c3nc(c(-c4cccc(O)c4)c4ccc([nH]4)c(-c4cccc(O)c4)c4nc(c(-c5cccc(O)c5)c5ccc2[nH]5)CC4)C=C3)c1
inactive: Potency [1] | Potency [2] | Potency [4]

Cc1[nH]c2ccc(F)cc2c1-c1nc2c3cccnc3c3ncccc3c2[nH]1
active: Potency [1] 3.98 µM | Potency [7] 14.1 µM | Potency [5] 5.62 µM | Potency [6] 7.94 µM
inactive: Potency [3] | Potency [4]

COc1ccc(CNc2nc(N(CCO)CCO)nc3c2ncn3C(C)C)cc1
inactive: Potency [1]
active: Potency [7] 22.4 µM

Cc1cc(N2CCN(C(=O)Oc3ccc(-c4ccccc4)cn3)CC2)c2ccccc2n1
inactive: Potency [1] | Potency [3]

CN1CC2CN(c3ccc4oc5ccccc5c(=O)c4c3)CC2C1 (configuration not stated)
inactive: Potency [1] | Potency [7] | Potency [3] | Potency [8] | Potency [4] | Potency [6]

CN(C)CC1CCn2c(c(C3=C(c4cn(C)c5ccccc45)C(=O)NC3=O)c3ccccc32)C1 (configuration not stated)
inactive: Potency [8] | Potency [4]
active: Potency [1] 22.4 µM | Potency [5] 12.6 µM

CC1(C)CC[C@]2(C(=O)O)CC[C@]3(C)C(=CCC4[C@@]5(C)C[C@@H](O)[C@H](O)C(CO)(CO)C5CC[C@]43C)C2[C@@H]1O (some centres not stated)
inactive: Potency [1] | Potency [2] | Potency [5]

CCCC(Nc1nc(-c2ccc(NC(=O)NCC)c(OC)c2)ncc1C)c1cccnc1 (configuration not stated)
inactive: Potency [1]
active: Potency [7] 0.251 µM | Potency [3] 0.158 µM | Potency [6] 0.251 µM

C[C@H](Nc1ncnc2nc[nH]c12)c1cc2cccc(Cl)c2c(=O)n1-c1ccccc1
inactive: Potency [1] | Potency [7] | Potency [3] | Potency [4] | Potency [5]

COc1cc(O)c2c(c1)/C=C/C[C@H](O)[C@H](O)C(=O)/C=C\C[C@H](C)OC2=O
active: Potency [1] 22.4 µM | Potency [7] 15.8 µM | Potency [8] 15.8 µM | Potency [6] 14.1 µM
inactive: Potency [4]

Cn1nc(-c2ccc(C(F)(F)F)cc2)nc2c(=O)n(C)c(=O)nc1-2
active: Potency [1] 10 µM | Potency [7] 15.8 µM | Potency [3] 20 µM | Potency [4] 10 µM | Potency [6] 5.01 µM

CCN1CCN(Cc2ccc(NC(=O)c3ccc(C)c(Oc4ccnc5[nH]ccc45)c3)cc2C(F)(F)F)CC1
inactive: Potency [1] | Potency [7] | Potency [3] | Potency [8]

Cc1c(NC(=O)OCC2COCCN2)cn2ncnc(Nc3ccc4c(cnn4Cc4cccc(F)c4)c3)c12 (configuration not stated)
inactive: Potency [1] | Potency [7] | Potency [3] | Potency [8] | Potency [5]
